Assay results: PubChem BioAssay (NCATS)
Values joined by “and” are separate entries in the source; they are usually repeats but may differ in a detail not shown here. Equal values may be shown once. Results filed as inconclusive are left out. Active and inactive are the calls of the source. Unless noted, calls come from the whole dose curve; as a rule, active = well fitted curve in the direction sought with a large enough effect; inconclusive = small, poorly fitted or top-dose-only effect, or another doubt; inactive = no such curve, though single readings can be large; an effect the other way counts as inactive or inconclusive.

Legend:
MKL-2 = assay: qHTS assay to identify novel small-molecules to repurpose for Merkel cell carcinoma treatment (AID 1296009); settings: MCC and control cell lines, CellTiter-Glo viability, 72 h; series mostly up to 46 µM; note: % is set by controls: 0 for no effect and ±100 for the full control effect; nearly all actives have a fitted effect of over 60% in size
How it was run: (§1)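 Dose-response viability screen; 72 hr exposure at 37 degree celsius; CellTiter-Glo added, 10 min room temperature, luminescence read; RLUs scaled between no-cell and DMSO wells.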

UISO = assay: as above; settings: MCC and control cell lines, CellTiter-Glo viability, 72 h; series mostly up to 46 µM
How it was run: as §1

WaGa = assay: as above; settings: MCC and control cell lines, CellTiter-Glo viability, 72 h; series mostly up to 46 µM
How it was run: as §1

C33A = assay: Primary qHTS to identify gynecologic anti-cancer compounds using libraries of approved drugs and bioactive compounds (AID 1345084); settings: Gynecologic cancer cell panel viability, ATPlite luminescence, 48 h; series mostly up to 57.5 µM; note: % is set by controls: 0 for no effect and ±100 for the full control effect; nearly all actives have a fitted effect of over 55% in size
How it was run: (§2)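 48 h compound exposure at 37 C, 5% CO2; five-point qHTS. ATPlite luminescence readout of cell ATP.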

CAOV3 = assay: as above; settings: Gynecologic cancer cell panel viability, ATPlite luminescence, 48 h; series mostly up to 57.5 µM
How it was run: as §2

CASKI = assay: as above; settings: Gynecologic cancer cell panel viability, ATPlite luminescence, 48 h; series mostly up to 57.5 µM
How it was run: as §2

Es-2 = assay: as above; settings: Gynecologic cancer cell panel viability, ATPlite luminescence, 48 h; series mostly up to 57.5 µM
How it was run: as §2

HeLa = assay: as above; settings: Gynecologic cancer cell panel viability, ATPlite luminescence, 48 h; series mostly up to 57.5 µM
How it was run: as §2

Hek293T = assay: as above; settings: Gynecologic cancer cell panel viability, ATPlite luminescence, 48 h, control line for the selectivity index; series mostly up to 57.5 µM
How it was run: as §2

JEG-3 = assay: as above; settings: Gynecologic cancer cell panel viability, ATPlite luminescence, 48 h; series mostly up to 57.5 µM
How it was run: as §2

OV90 = assay: as above; settings: Gynecologic cancer cell panel viability, ATPlite luminescence, 48 h; series mostly up to 57.5 µM
How it was run: as §2

PA-1 = assay: as above; settings: Gynecologic cancer cell panel viability, ATPlite luminescence, 48 h; series mostly up to 57.5 µM
How it was run: as §2

SKOV3 = assay: as above; settings: Gynecologic cancer cell panel viability, ATPlite luminescence, 48 h; series mostly up to 57.5 µM
How it was run: as §2

Tov-21-G = assay: as above; settings: Gynecologic cancer cell panel viability, ATPlite luminescence, 48 h; series mostly up to 57.5 µM
How it was run: as §2

Tov112D = assay: as above; settings: Gynecologic cancer cell panel viability, ATPlite luminescence, 48 h; series mostly up to 57.5 µM
How it was run: as §2

[1] = Drug repurposing screens with cells derived from glioblastoma tumor samples (AID 1345199); settings: GBM patient neurospheres viability, ATP luminescence, 48 h; note: nearly all actives have a fitted effect of over 40% in size; note: potency is the fitted concentration of half-maximal effect; for activity, negative = cell killing: % is set by controls: 0 for no effect and ±100 for the full control effect
How it was run: (§3)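 Primary testing used CD133+ neurospheres from four GBM patients, seven concentrations, 48 h exposure and ATP-based viability; confirmation added three slower-growing patient lines.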

astro = assay: as above; settings: viability, ATP luminescence, 48 h; series mostly up to 45.9 µM
How it was run: as §3

[2] = target: Nuclear receptor subfamily 1 group I member 2 (Rattus norvegicus) (UniProt Q9R1A7); assay: qHTS assay for small molecule activators of the rat pregnane X receptor (rPXR) signaling pathway (AID 651751; call rule not given here; note: 0% is about no effect); settings: rPXR reporter cells, luciferase (One-Glo), 24 h
[3] = at 45.9 µM (top of the series), tumour line B
[4] = at 45.9 µM (top of the series), tumour line D
[5] = at 46 µM (top of the series), tumour line A
[6] = at 46.1 µM (top of the series), tumour line C

Sequence of Nuclear receptor subfamily 1 group I member 2 (Rattus norvegicus) (Q9R1A7 whole entry, looked up): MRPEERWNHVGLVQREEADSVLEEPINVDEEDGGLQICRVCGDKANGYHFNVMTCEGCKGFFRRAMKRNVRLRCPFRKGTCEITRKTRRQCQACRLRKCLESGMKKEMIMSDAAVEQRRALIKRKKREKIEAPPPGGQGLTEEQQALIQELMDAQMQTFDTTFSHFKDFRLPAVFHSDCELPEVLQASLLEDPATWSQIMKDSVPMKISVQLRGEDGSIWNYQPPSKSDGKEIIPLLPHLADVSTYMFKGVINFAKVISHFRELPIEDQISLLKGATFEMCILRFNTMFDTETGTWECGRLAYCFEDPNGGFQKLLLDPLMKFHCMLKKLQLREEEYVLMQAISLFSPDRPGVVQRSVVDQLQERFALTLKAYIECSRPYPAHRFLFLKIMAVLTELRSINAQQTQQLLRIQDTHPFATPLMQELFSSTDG

CC1(C)OC(=O)NC1=O
inactive: Potency (MKL-2) | Potency (UISO) | Potency (WaGa) | Potency (C33A) | Potency (CAOV3) | Potency (CASKI) | Potency (Es-2) | Potency (HeLa) | Potency (Hek293T) | Potency (JEG-3) | Potency (OV90) | Potency (PA-1) | Potency (SKOV3) | Potency (Tov-21-G) | Potency (Tov112D) | activity, negative = cell killing [1, 3] -11.2% | activity, negative = cell killing [1, 4] -10.8% | activity, negative = cell killing [1, 5] -19.4% | activity, negative = cell killing [1, 6] 10.3% | Potency (astro)

Cc1cc2nc3c(=O)[nH]c(=O)nc-3n(C[C@H](O)[C@H](O)[C@H](O)CO)c2cc1C
inactive: Potency (MKL-2) | Potency (UISO) | Potency (WaGa) | Potency (C33A) | Potency (CAOV3) | Potency (CASKI) | Potency (Es-2) | Potency (HeLa) | Potency (Hek293T) | Potency (JEG-3) | Potency (OV90) | Potency (PA-1) | Potency (SKOV3) | Potency (Tov-21-G) | Potency (Tov112D) | activity, negative = cell killing [1, 3] -19.3% and -6.89% | activity, negative = cell killing [1, 4] -1.31% and -6.94% | activity, negative = cell killing [1, 5] -12.8% and -5.49% | activity, negative = cell killing [1, 6] -0.108% and 21.1% | Potency (astro) | max response [2] 2.07%

CC1(C)[C@@H]2CC[C@@]1(C)C(=O)C2
inactive: Potency (MKL-2) | Potency (UISO) | Potency (WaGa) | Potency (C33A) | Potency (CAOV3) | Potency (CASKI) | Potency (Es-2) | Potency (HeLa) | Potency (Hek293T) | Potency (JEG-3) | Potency (OV90) | Potency (PA-1) | Potency (SKOV3) | Potency (Tov-21-G) | Potency (Tov112D) | activity, negative = cell killing [1, 3] -26.7% | activity, negative = cell killing [1, 4] -2.76% | activity, negative = cell killing [1, 6] -20.2% | Potency (astro) | max response [2] 4.84%

CN(C)CCOC(C)(c1ccccc1)c1ccccn1 (stereo unspecified)
active: Potency ([1]; tumour line A) 15.8 µM
inactive: Potency (MKL-2) | Potency (UISO) | Potency (WaGa) | Potency (C33A) | Potency (CAOV3) | Potency (CASKI) | Potency (Es-2) | Potency (HeLa) | Potency (Hek293T) | Potency (JEG-3) | Potency (OV90) | Potency (PA-1) | Potency (SKOV3) | Potency (Tov-21-G) | Potency (Tov112D) | activity, negative = cell killing [1, 3] -6.13% | activity, negative = cell killing [1, 4] -4.11% | activity, negative = cell killing [1, 6] -0.022% | Potency (astro) | max response [2] 2.43%

O=C(O)COc1nn(Cc2ccccc2)c2ccccc12
inactive: Potency (MKL-2) | Potency (UISO) | Potency (WaGa) | Potency (C33A) | Potency (CAOV3) | Potency (CASKI) | Potency (Es-2) | Potency (HeLa) | Potency (Hek293T) | Potency (JEG-3) | Potency (OV90) | Potency (PA-1) | Potency (SKOV3) | Potency (Tov-21-G) | Potency (Tov112D) | activity, negative = cell killing [1, 3] 0.429% | activity, negative = cell killing [1, 4] -3.69% | activity, negative = cell killing [1, 6] -16.4% | Potency (astro)

CC(=O)NC(Cc1ccccc1)C(=O)O (stereo unspecified)
inactive: Potency (MKL-2) | Potency (UISO) | Potency (WaGa) | Potency (C33A) | Potency (CAOV3) | Potency (CASKI) | Potency (Es-2) | Potency (HeLa) | Potency (Hek293T) | Potency (JEG-3) | Potency (OV90) | Potency (PA-1) | Potency (SKOV3) | Potency (Tov-21-G) | Potency (Tov112D) | activity, negative = cell killing [1, 3] -12.3% | activity, negative = cell killing [1, 4] -6.53% | activity, negative = cell killing [1, 5] -20.1% | activity, negative = cell killing [1, 6] -23.9% | Potency (astro)

CCOc1ccc2ccccc2c1C(=O)N[C@@H]1C(=O)N2[C@@H]1SC(C)(C)[C@@H]2C(=O)O
inactive: Potency (MKL-2) | Potency (UISO) | Potency (WaGa) | Potency (C33A) | Potency (CAOV3) | Potency (CASKI) | Potency (Es-2) | Potency (HeLa) | Potency (Hek293T) | Potency (JEG-3) | Potency (OV90) | Potency (PA-1) | Potency (SKOV3) | Potency (Tov-21-G) | Potency (Tov112D) | activity, negative = cell killing ([1]; at 20 µM (top of the series), tumour line C) 10.1% | activity, negative = cell killing ([1]; at 21.2 µM (top of the series), tumour line B) -3.6% | activity, negative = cell killing ([1]; at 21.2 µM (top of the series), tumour line D) -26.3% | activity, negative = cell killing ([1]; at 21.3 µM (top of the series), tumour line A) -12.7% | Potency (astro)

CC(O)COc1ccccc1 (stereo unspecified)
inactive: Potency (MKL-2) | Potency (UISO) | Potency (WaGa) | Potency (C33A) | Potency (CAOV3) | Potency (CASKI) | Potency (Es-2) | Potency (HeLa) | Potency (Hek293T) | Potency (JEG-3) | Potency (OV90) | Potency (PA-1) | Potency (SKOV3) | Potency (Tov-21-G) | Potency (Tov112D) | activity, negative = cell killing [1, 3] -16.3% | activity, negative = cell killing [1, 4] 2.5% | activity, negative = cell killing [1, 5] -19.2% | activity, negative = cell killing [1, 6] -0.412% | Potency (astro) | max response [2] 0.833%

CCN(CC)C(=O)Nc1ccc(OCC(O)CNC(C)(C)C)c(C(C)=O)c1 (stereo unspecified)
inactive: Potency (MKL-2) | Potency (UISO) | Potency (WaGa) | Potency (C33A) | Potency (CAOV3) | Potency (CASKI) | Potency (Es-2) | Potency (HeLa) | Potency (Hek293T) | Potency (JEG-3) | Potency (OV90) | Potency (PA-1) | Potency (SKOV3) | Potency (Tov-21-G) | Potency (Tov112D) | activity, negative = cell killing [1, 3] -20.9% | activity, negative = cell killing [1, 4] 0.286% | activity, negative = cell killing [1, 6] -24.6% | Potency (astro)

CCCCCCCCCCCCCCCCCCOCC(O)CO (stereo unspecified)
inactive: Potency (MKL-2) | Potency (UISO) | Potency (WaGa) | Potency (C33A) | Potency (CAOV3) | Potency (CASKI) | Potency (Es-2) | Potency (HeLa) | Potency (Hek293T) | Potency (JEG-3) | Potency (OV90) | Potency (PA-1) | Potency (SKOV3) | Potency (Tov-21-G) | Potency (Tov112D) | activity, negative = cell killing [1, 3] 0.27% | activity, negative = cell killing [1, 4] 9.38% | activity, negative = cell killing [1, 5] -23.8% | activity, negative = cell killing [1, 6] 24.6% | Potency (astro)

CCCCc1ncc(/C=C(\Cc2cccs2)C(=O)O)n1Cc1ccc(C(=O)O)cc1
inactive: Potency (MKL-2) | Potency (UISO) | Potency (WaGa) | Potency (C33A) | Potency (CAOV3) | Potency (CASKI) | Potency (Es-2) | Potency (HeLa) | Potency (Hek293T) | Potency (JEG-3) | Potency (OV90) | Potency (PA-1) | Potency (SKOV3) | Potency (Tov-21-G) | Potency (Tov112D) | activity, negative = cell killing [1, 3] -7.78% | activity, negative = cell killing [1, 4] 9.77% | activity, negative = cell killing [1, 5] -19.8% | activity, negative = cell killing [1, 6] -1.88% | Potency (astro)
